Reference: PubChem BioAssay AID449762 (Southern Research Specialized Biocontainment Screening …, 2010)
The whole screen tested about 330,000 compounds, of which about 1,900 (0.58%) were called active. Another 4% or so got no clear call; they are omitted. Rule as the data show it: inconclusive = inhibition above about 70% without an active follow-up result; inactive = below that. Not all results are given here. Entries with a potency or affinity are not part of this list.

Assay: M. tuberculosis growth inhibition, HTS (AID 449762);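 also: bacterial growth assessed after seven days of incubation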
Settings: M. tuberculosis H37Rv growth inhibition, 7H9 media; at 25 µM; hits give high values
For `O=C(N/N=C1\CCCc2ccccc21)c1cccc(Br)c1`, the inhibition was 17.8% (inactive). With `O=C(NN=C1CCCC1)c1cccc(Br)c1` the inhibition was 8.38% (inactive). With `O=C(Nc1ccc(N2CCOCC2)cc1)C1CC1` the inhibition was -20.2% (inactive). In the case of `O=C(Nc1ccc(Nc2ccccc2)cc1)C1CC1`, the inhibition is reported as 0.68% (inactive). With `CC(C)(C)c1ccc(OCCC(=O)NNC(=O)c2ccccc2)cc1` the inhibition was -10.6% (inactive). In the case of `O=C(COc1ccc([N+](=O)[O-])cc1)N(Cc1cccs1)C1CCS(=O)(=O)C1` (stereo not drawn), the inhibition is reported as -4.33% (inactive). In the case of `COc1ccccc1N1CCN(S(=O)(=O)CCNC(=O)CC2CCCCC2)CC1`, the inhibition is reported as -4.01% (inactive). In the case of `COCCNC(=O)C(c1ccc(C)cc1)N(C(=O)C(=O)NC1CCCC1)c1ccc2c(c1)OCCO2` (stereo not drawn), the inhibition is reported as 0.7% (inactive). For `COCCNC(=S)N/N=C(\C)c1ccc(O)cc1`, the inhibition was -0.19% (inactive). In the case of `COCCNC(=S)N/N=C(\C)c1ccc(OC(F)F)cc1`, the inhibition is reported as 2.04% (inactive). With `O=C(Nc1ccccc1-c1nc2ccccc2[nH]1)c1sc2ccccc2c1Cl` the inhibition was 8.98% (inactive). In the case of `CCN1CCN(Cc2ccc(NC(=O)c3ccc(C)c(NC(=O)c4ccc5n[nH]nc5c4)c3)cc2C(F)(F)F)CC1`, the inhibition is reported as 4.3% (inactive). In the case of `CCN1CCN(Cc2ccc(NC(=O)c3ccc(C)c(NC(=O)c4ccnnc4)c3)cc2C(F)(F)F)CC1`, the inhibition is reported as -1.41% (inactive). For `COC(=O)c1cc(NC(=O)Cc2ccc(OC)cc2)cc(C(=O)OC)c1`, the inhibition was -3.89% (inactive). In the case of `CC1CCC(NC(=O)COC(=O)C2=NN(c3ccccc3)C(=O)CC2)CC1` (stereo not drawn), the inhibition is reported as 1.24% (inactive). For `COc1cccc2cc(C(=O)Nc3ccc(S(=O)(=O)NCC4CCCO4)cc3)c(=O)oc12` (stereo not drawn), the inhibition was 1.32% (inactive). In the case of `Cc1ccccc1C(=O)/C(C#N)=N/Nc1c(C)n(C)n(-c2ccccc2)c1=O`, the inhibition is reported as -1.13% (inactive). In the case of `O=C(/C=C/c1c(F)cccc1Cl)Nc1ccncc1`, the inhibition is reported as 9.18% (inactive). For `O=C(Nc1ccc(OC(F)(F)F)cc1)c1ccc2nc[nH]c2c1`, the inhibition was 41.2% (inactive). In the case of `O=C(Nc1ccc(OC(F)(F)F)cc1)c1ccc2nccnc2c1`, the inhibition is reported as 66.2% (inactive). In the case of `S=C(NCCC(c1ccccc1)c1ccccc1)Nc1ccc(Cl)cc1`, the inhibition is reported as 1.85% (inactive). With `O=c1cc(N2CCOCC2)cnn1-c1ccccc1` the inhibition was 14.3% (inactive). With `O=S(=O)(Nc1ccccc1)c1ccc(S(=O)(=O)N2CCCC2)cc1` the inhibition was -1.05% (inactive). For `Nc1ncc([N+](=O)[O-])s1`, the inhibition was -0.165% (inactive). With `O=[N+]([O-])c1cc(-c2ncccn2)cs1` the inhibition was 0.84% (inactive). For `CCn1nnc(-c2ccccc2NS(=O)(=O)c2ccc(S(=O)(=O)N(C)C3CCCCC3)cc2)n1`, the inhibition was 2.36% (inactive). With `N#Cc1ccccc1COC(=O)CCC(=O)c1cccs1` the inhibition was 5.44% (inactive). For `c1ccc2c(CNc3ccc(CNc4ncn[nH]4)cc3)cccc2c1`, the inhibition was 1.09% (inactive). In the case of `C/C(=N/NC(=O)c1ccccn1)c1ccncc1`, the inhibition is reported as 39.2% (inactive). In the case of `C/C(=N\NC(=O)c1c[nH]c2ccccc12)c1ccco1`, the inhibition is reported as 19.6% (inactive). With `COc1ccc(CN2CCC(Oc3ccc(C(=O)NCc4ccccn4)cc3)CC2)c(F)c1` the inhibition was -12.3% (inactive). In the case of `CCOc1ccc(NC(=O)NC2CCCc3ccccc32)cc1` (stereo not drawn), the inhibition is reported as -11.3% (inactive). For `Cc1cnnc2ccc3c(no[n+]3[O-])c12`, the inhibition was 0.29% (inactive). For `Cc1cc2c(N)cccc2nn1`, the inhibition was -2.97% (inactive). With `Cc1ccc(-n2c(CSc3nc(C)cc(C)n3)n[nH]c2=S)cc1` the inhibition was -6.43% (inactive). In the case of `N#Cc1c(N)nc2c(c1-c1ccc(Br)s1)CCCC2`, the inhibition is reported as 0.77% (inactive). For `Cc1ccc(C)c(NC(=O)CN(C)C(=O)[C@@H](NC(N)=O)C(C)C)c1`, the inhibition was 1.17% (inactive). In the case of `OCC1OC(n2cnc3c(NC4CCCC4)ncnc32)C(O)C1O` (stereo not drawn), the inhibition is reported as -0.62% (inactive). In the case of `OC[C@H]1O[C@@H](n2cnc3c(NC4CCCC4)ncnc32)[C@H](O)[C@@H]1O`, the inhibition is reported as -4.16% (inactive). For `COc1cc(/C=C\C(=O)NCc2ccc3[nH]c(C)cc3c2)cc(OC)c1OC`, the inhibition was -3.67% (inactive). For `COc1ccc(-n2nnc3c(=O)n(CC(=O)N4CCC(Cc5ccccc5)CC4)cnc32)cc1`, the inhibition was -2.79% (inactive). For `O=C(Cn1cnc2c(nnn2-c2ccccc2)c1=O)N1CCC(Cc2ccccc2)CC1`, the inhibition was -6.42% (inactive). For `CCc1ccc(C(=O)COC(=O)C(CCSC)NC(=O)C23CC4CC(CC(C4)C2)C3)cc1` (stereo not drawn), the inhibition was 1.72% (inactive). With `CCCCNC(=S)N(C)/N=C/c1c(F)cccc1F` the inhibition was -1.55% (inactive). For `CCCCNC(=S)N(C)/N=C/c1ccccc1F`, the inhibition was 7.41% (inactive). With `CCCC[C@@H]1CN=C(N)N1CCc1cc(C(F)(F)F)cc(C(F)(F)F)c1` the inhibition was 4.85% (inactive). With `FC(F)(F)c1cc(CCN2C(=S)NC[C@@H]2CC2CCCCC2)cc(C(F)(F)F)c1` the inhibition was -2.31% (inactive). In the case of `COc1ccccc1CC(=O)NC1CCCCCC1`, the inhibition is reported as -3.92% (inactive). In the case of `CC1CCCCC1NC(=O)Cn1c(CN2CCCCC2)nc2ccccc2c1=O` (stereo not drawn), the inhibition is reported as 5.05% (inactive). In the case of `COc1ccc(N2C(=O)CC(NNC(=O)c3cc(C)oc3C)C2=O)cc1` (stereo not drawn), the inhibition is reported as -4.63% (inactive). With `NC1=CC(=O)c2cccc3cccc1c23` the inhibition was -0.47% (inactive). For `O=C1C(=O)c2cccc3cccc1c23`, the inhibition was 3.34% (inactive). With `COc1cc2c(cc1NC(=O)COC(=O)CNS(=O)(=O)c1ccc(C)cc1)oc1ccccc12` the inhibition was 20.6% (inactive). For `Cc1ccc(C)c(NC(=O)CCNS(=O)(=O)c2ccc3[nH]c(=O)oc3c2)c1`, the inhibition was -1.71% (inactive). With `CC1(c2ccc(Cl)cc2)NC(=O)N(CC(=O)c2ccc3c(c2)OCO3)C1=O` (stereo not drawn) the inhibition was -11.1% (inactive). With `CC1(c2ccc(OC(F)F)cc2)NC(=O)N(CC(=O)Nc2ccc3c(c2)OCO3)C1=O` (stereo not drawn) the inhibition was 1.98% (inactive). In the case of `CCN(CC(=O)Nc1ccccc1C(=O)OC)S(=O)(=O)c1ccccc1`, the inhibition is reported as -8.58% (inactive). With `Cc1nc(-c2nnc(SCC(=O)Nc3cc(Cl)cc(Cl)c3)n2C)cs1` the inhibition was -8.27% (inactive). With `CC1CCCCN1C(=O)C1CCN(S(=O)(=O)c2ccc(-n3cnnn3)cc2)CC1` (stereo not drawn) the inhibition was -3.02% (inactive). With `COc1ccc(OC)c2[nH]c(=O)c(CCNC(=O)c3ccc(Br)o3)cc12` the inhibition was -4.84% (inactive). With `Cc1cc(=O)oc2cc(OCC(=O)N3CCN(C(=O)C4COc5ccccc5O4)CC3)c(Cl)cc12` (stereo not drawn) the inhibition was 68.3% (inactive). In the case of `Cc1cc(=O)oc2cc(OCC(=O)N3CCN(C(=O)C4COc5ccccc5O4)CC3)ccc12` (stereo not drawn), the inhibition is reported as 5.34% (inactive). For `O=C(NCCN1CCOCC1)C1CCCN(S(=O)(=O)c2ccc(F)cc2)C1` (stereo not drawn), the inhibition was -1.03% (inactive). With `NNC(=O)C1=NOC(CNc2ncc(C(F)(F)F)cc2Cl)C1` (stereo not drawn) the inhibition was -0.88% (inactive). With `CC(=O)C1=NOC(CNc2ncc(C(F)(F)F)cc2Cl)C1` (stereo not drawn) the inhibition was -4.07% (inactive). With `O=c1[nH]c2cc(Cl)ccc2n(CCNc2ncc(C(F)(F)F)cc2Cl)c1=O` the inhibition was -0.44% (inactive). For `O=c1c2nncn2c2cc(C(F)(F)F)ccc2n1CCNc1ncc(C(F)(F)F)cc1Cl`, the inhibition was -1.6% (inactive). For `Cc1nnc(SCc2c(Cl)cccc2Cl)s1`, the inhibition was 7.37% (inactive). For `O=C(C1CCCN(c2ncnc3c2nc2n3CCCCC2)C1)N1CCN(c2ccc(F)cc2)CC1` (stereo not drawn), the inhibition was 23.2% (inactive). For `O=C(C1CCCN(c2ncnc3c2nc2n3CCCCC2)C1)N1CCN(c2ccccc2)CC1` (stereo not drawn), the inhibition was 6.98% (inactive). For `COc1cc2c(cc1NC(=O)Cc1ccc(C)cc1)oc1ccccc12`, the inhibition was -1.99% (inactive). For `CCOP(=O)(OCC)C(NC(=O)c1ccccc1)=C(Cl)Cl`, the inhibition was -0.5% (inactive). For `CCOc1ccccc1/C=C(/NC(=O)c1ccccc1)C(=O)N1CCCCC1`, the inhibition was 4.77% (inactive). For `COc1ccc(/C(C)=N/N2CCCCC2)c(O)c1`, the inhibition was 0.48% (inactive). In the case of `Cc1nn(Cc2ccc(Cl)cc2Cl)c(C)c1NC(=O)Cn1nc([N+](=O)[O-])c(Cl)c1C`, the inhibition is reported as 5.47% (inactive). For `S=C(NCc1ccc2c(c1)OCO2)NCc1ccc2c(c1)OCO2`, the inhibition was 2.49% (inactive). For `S=C(NCc1ccccc1)NCc1ccc2c(c1)OCO2`, the inhibition was 13% (inactive). In the case of `CN1/C(=C\C(=O)COC(=O)c2ccc(O)c(O)c2)C(C)(C)c2ccccc21`, the inhibition is reported as 25% (inactive). With `Oc1ccc(CCNc2c3ccccc3nc3ccccc23)cc1O` the inhibition was -2.38% (inactive). In the case of `O=C(Nc1ccc2c(c1)OCO2)c1c(F)c(F)c(F)c(F)c1F`, the inhibition is reported as 2.74% (inactive). In the case of `Cc1ccc(OCC(=O)NNC(=O)C2CCN(c3ncnc4sc(C)c(C)c34)CC2)cc1`, the inhibition is reported as 42% (inactive). For `Cc1sc2ncnc(N3CCCCC3)c2c1C`, the inhibition was 5.45% (inactive). With `CSc1ccccc1NC(=O)CN1c2ccccc2CC1C` (stereo not drawn) the inhibition was 7.66% (inactive). For `CCOC(=O)Cc1csc(NC(=O)COc2ccccc2OCC)n1`, the inhibition was -11.5% (inactive). With `CCOC(=O)Cc1csc(NC(=O)CCSc2ccccc2)n1` the inhibition was 5.94% (inactive). In the case of `COC(=O)CSc1ncnc2c1sc1nc(N3CCOCC3)c3c(c12)CCCC3`, the inhibition is reported as -2.32% (inactive). In the case of `COC(=O)c1ccc(CSc2ncnc3c2sc2nc(N4CCOCC4)c4c(c23)CCCC4)o1`, the inhibition is reported as -0.71% (inactive). In the case of `O=c1cnnc(Nc2ccc(Nc3ccccc3)cc2)[nH]1`, the inhibition is reported as 14% (inactive). With `CC(C)c1ccc(NC(=O)CCS(=O)(=O)c2cccc3nonc23)cc1` the inhibition was 6.08% (inactive). With `O=C(C1CCC1)N1CCN(S(=O)(=O)c2ccc(F)cc2)CC1` the inhibition was -11% (inactive). In the case of `CCOc1ccc(/C=C2/C(=N)N3OC(C)=CC3=NC2=O)cc1OC`, the inhibition is reported as 2.41% (inactive). In the case of `CN(CCO)c1cc(N2CCC3(CC2)OCCO3)c2nonc2c1[N+](=O)[O-]`, the inhibition is reported as -10.9% (inactive). For `CN(CCO)c1cc(N2CCCCC2)c2nonc2c1[N+](=O)[O-]`, the inhibition was -7.07% (inactive).
